Measurements as given in PubChem BioAssay (EPA / NIEHS).
Inconclusive results are not listed. The source made the active and inactive calls. How the source made its calls, unless noted: active means hit-call score of the fitted dose curve at least 0.9, where 1 is the maximum; inactive means score below 0.9.

Tests used:
[1] = molecular target: Retinoic acid receptor RXR-alpha (Homo sapiens) (UniProt P19793); test: ATG_RXRa_TRANS: Attagene TRANS-FACTORIAL HepG2 Assay for human Retinoid X Receptor alpha (RXRa) (AID 2283012; active means hit-call score of the fitted dose curve at least 0.9, where 1 is the maximum)
In short: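 TRANS format reporting activity of exogenous RXRa-Gal4 chimera in transiently transfected HepG2, 24 h exposure. Reporter transcripts quantified by RT-PCR with capillary electrophoresis, with gain of signal scored relative to DMSO.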

[2] = molecular target: human Retinoid X Receptor beta (RXRb), RXRB (gene 6257) (UniProt P28702); test: ATG_RXRb_TRANS: Attagene TRANS-FACTORIAL HepG2 Assay for human Retinoid X Receptor beta (RXRb) (AID 2283013; active means hit-call score of the fitted dose curve at least 0.9, where 1 is the maximum)
In short: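 Readout is reporter transcript induction after 24 h dosing. It is measured by RT-PCR of total RNA followed by fluorescent capillary electrophoresis. HepG2 liver cells carry transfected multiple reporter units driven by an exogenous RXRb-Gal4 fusion; activity is relative to DMSO.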

[3] = read-out: E-selectin (Homo sapiens) (UniProt P16581); test: BSK_3C_Eselectin: BioMAP Diversity Plus: 3C Assay for Eselectin Biomarker Activity (AID 2283015); details: primary human endothelial cells (HUVEC); actives raise or lower the signal
In short: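 Primary human umbilical vein endothelial cells (3C system), read 24 h after compound addition; E-selectin measured by ELISA. Bidirectional curve fitting against DMSO baseline; cytotoxicity by parallel SRB total-protein staining.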

[4] = read-out: Interleukin-1 alpha (IL1a), IL1A (gene 3552); test: BSK_BE3C_IL1a: BioMAP Diversity Plus: BE3C Assay for Interleukin-1 alpha (IL1a) Biomarker Activity (AID 2283016); details: primary human bronchial epithelial cells; actives raise or lower the signal
In short: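 IL-1a measured by ELISA after 24 h treatment of human primary bronchial epithelial cells, with gain or loss of signal fitted versus DMSO. Parallel cultures stained with SRB gauge overt cytotoxicity.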

[5] = read-out: Monocyte Chemoattractant Protein-1 (MCP1), CCL2 (gene 6347); test: BSK_3C_MCP1: BioMAP Diversity Plus: 3C Assay for Monocyte Chemoattractant Protein-1 (MCP1) Biomarker Activity (AID 2283017); details: primary human endothelial cells (HUVEC); actives raise or lower the signal
In short: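 Human umbilical vein endothelial cells (3C system) exposed to chemicals for 24 h; MCP-1 quantified by ELISA against the DMSO baseline with bidirectional fitting, and parallel SRB staining used to assess cytotoxicity.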

[6] = read-out: Monocyte Chemoattractant Protein-1 (MCP1), CCL2 (gene 6347); test: BSK_4H_MCP1: BioMAP Diversity Plus: 4H Assay for Monocyte Chemoattractant Protein-1 (MCP1) Biomarker Activity (AID 2283018); details: primary human endothelial cells (HUVEC); actives raise or lower the signal
In short: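 ELISA of MCP-1 (CCL2) 24 h after chemical dosing of HUVEC in the BioMAP 4H system. Gain or loss versus DMSO fitted; parallel SRB staining (560 nm) tracked overt cytotoxicity.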

[7] = read-out: Human Leukocyte Antigen - DR isotype (HLADR), HLA-DRA (gene 3122); test: BSK_3C_HLADR: BioMAP Diversity Plus: 3C Assay for Human Leukocyte Antigen - DR isotype (HLADR) Biomarker Activity (AID 2283019); details: primary human endothelial cells (HUVEC); actives raise or lower the signal
In short: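 HUVEC monoculture, HLA-DR measured by ELISA 24 h after chemical dosing. Fitted bidirectionally against DMSO baseline; parallel SRB staining assessed cytotoxicity, with 3C proliferation read by SRB at 48 h.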

[8] = read-out: Interleukin-8 (IL8), CXCL8 (gene 3576); test: BSK_3C_IL8: BioMAP Diversity Plus: 3C Assay for Interleukin-8 (IL8) Biomarker Activity (AID 2283020); details: primary human endothelial cells (HUVEC); actives raise or lower the signal
In short: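 IL-8 was measured by ELISA in HUVEC cultures 24 h after chemical dosing, with gain or loss of signal fitted relative to DMSO. Parallel SRB total-protein staining tracked overt cytotoxicity.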

[9] = read-out: Monokine induced gamma interferon (MIG), CXCL9 (gene 4283); test: BSK_3C_MIG: BioMAP Diversity Plus: 3C Assay for Monokine induced gamma interferon (MIG) Biomarker Activity (AID 2283021); details: primary human endothelial cells (HUVEC); actives raise or lower the signal;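 on AC50: MIG protein level measured by immunoassay in the treated endothelial cultures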
In short: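 ELISA measurement of MIG in human umbilical vein endothelial cells 24 h after treatment. Cytotoxicity tracked by SRB staining in parallel cultures; gain or loss of signal fitted relative to DMSO.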

[10] = molecular target: human Thyroid Receptor alpha (THRa1), THRA (gene 7067) (UniProt P10827); test: ATG_THRa1_TRANS: Attagene TRANS-FACTORIAL HepG2 Assay for human Thyroid Receptor alpha (THRa1) (AID 2283014; active means hit-call score of the fitted dose curve at least 0.9, where 1 is the maximum)
In short: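 HepG2 cells transiently transfected with chimeric NR-Gal4 and GAL4-UAS reporter units, dosed 24 h. Reporter mRNA quantified by RT-PCR, fluorescent labeling, HpaI digestion and capillary electrophoresis; gain-of-signal fit versus DMSO.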

Measured: AC50

human Thyroid Receptor alpha (THRa1), THRA (gene 7067), sequence (P10827 whole entry, looked up, the tested form may be a part): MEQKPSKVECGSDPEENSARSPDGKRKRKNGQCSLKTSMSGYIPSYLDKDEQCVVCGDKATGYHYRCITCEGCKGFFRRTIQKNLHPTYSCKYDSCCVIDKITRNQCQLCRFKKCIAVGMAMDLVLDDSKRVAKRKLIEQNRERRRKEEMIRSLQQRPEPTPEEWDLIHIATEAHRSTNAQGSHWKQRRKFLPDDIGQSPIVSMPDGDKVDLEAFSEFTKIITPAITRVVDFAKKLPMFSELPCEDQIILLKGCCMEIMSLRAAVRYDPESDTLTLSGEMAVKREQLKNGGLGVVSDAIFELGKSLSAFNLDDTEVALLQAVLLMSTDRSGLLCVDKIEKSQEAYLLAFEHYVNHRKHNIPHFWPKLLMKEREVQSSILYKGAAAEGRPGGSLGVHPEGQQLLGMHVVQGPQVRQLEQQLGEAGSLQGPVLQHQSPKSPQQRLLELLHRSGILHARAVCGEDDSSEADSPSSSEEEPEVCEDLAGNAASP
E-selectin (Homo sapiens), sequence (P16581 whole entry, looked up): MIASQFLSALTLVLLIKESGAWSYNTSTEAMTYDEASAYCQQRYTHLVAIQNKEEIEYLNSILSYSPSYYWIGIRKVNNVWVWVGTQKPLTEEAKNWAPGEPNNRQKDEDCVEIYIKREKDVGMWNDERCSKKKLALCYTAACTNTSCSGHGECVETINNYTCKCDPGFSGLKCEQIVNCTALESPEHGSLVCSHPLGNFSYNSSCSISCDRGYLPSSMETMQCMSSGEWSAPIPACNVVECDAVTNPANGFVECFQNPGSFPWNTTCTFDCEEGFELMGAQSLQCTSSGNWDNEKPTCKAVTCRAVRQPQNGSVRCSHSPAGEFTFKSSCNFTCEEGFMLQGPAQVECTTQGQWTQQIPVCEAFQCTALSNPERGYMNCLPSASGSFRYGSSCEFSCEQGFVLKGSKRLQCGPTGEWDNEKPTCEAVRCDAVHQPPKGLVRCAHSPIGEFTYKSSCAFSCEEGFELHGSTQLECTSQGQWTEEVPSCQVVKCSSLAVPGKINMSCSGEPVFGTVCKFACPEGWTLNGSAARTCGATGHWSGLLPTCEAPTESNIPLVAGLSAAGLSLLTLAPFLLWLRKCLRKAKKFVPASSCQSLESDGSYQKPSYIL
Retinoic acid receptor RXR-alpha (Homo sapiens), sequence (P19793 whole entry, looked up, the tested form may be a part): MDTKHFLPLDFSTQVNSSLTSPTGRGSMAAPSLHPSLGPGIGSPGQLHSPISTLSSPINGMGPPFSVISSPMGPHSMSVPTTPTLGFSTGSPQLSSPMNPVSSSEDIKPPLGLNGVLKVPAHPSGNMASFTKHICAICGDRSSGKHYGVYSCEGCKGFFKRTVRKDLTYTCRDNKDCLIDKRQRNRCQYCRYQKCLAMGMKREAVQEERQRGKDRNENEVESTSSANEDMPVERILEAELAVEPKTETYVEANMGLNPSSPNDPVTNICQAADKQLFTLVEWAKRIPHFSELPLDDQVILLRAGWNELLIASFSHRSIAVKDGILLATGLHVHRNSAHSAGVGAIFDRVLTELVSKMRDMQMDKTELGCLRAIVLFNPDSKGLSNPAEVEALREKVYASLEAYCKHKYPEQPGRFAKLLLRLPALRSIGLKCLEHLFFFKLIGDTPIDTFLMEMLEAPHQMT
human Retinoid X Receptor beta (RXRb), RXRB (gene 6257), sequence (P28702 whole entry, looked up, the tested form may be a part): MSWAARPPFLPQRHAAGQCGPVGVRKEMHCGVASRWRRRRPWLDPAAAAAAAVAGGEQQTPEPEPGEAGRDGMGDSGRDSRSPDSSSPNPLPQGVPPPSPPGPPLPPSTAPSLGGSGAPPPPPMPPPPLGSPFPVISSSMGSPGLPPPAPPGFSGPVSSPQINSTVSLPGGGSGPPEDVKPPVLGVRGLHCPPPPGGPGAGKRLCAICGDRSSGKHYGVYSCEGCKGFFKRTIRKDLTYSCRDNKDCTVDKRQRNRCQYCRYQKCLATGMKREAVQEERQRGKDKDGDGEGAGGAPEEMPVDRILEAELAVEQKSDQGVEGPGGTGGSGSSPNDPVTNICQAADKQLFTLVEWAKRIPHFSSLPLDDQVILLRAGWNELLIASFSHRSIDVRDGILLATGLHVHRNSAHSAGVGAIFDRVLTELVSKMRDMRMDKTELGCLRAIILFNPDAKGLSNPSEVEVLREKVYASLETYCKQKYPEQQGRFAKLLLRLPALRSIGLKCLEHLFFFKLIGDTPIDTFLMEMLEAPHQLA

CN1CCCC1=O
active: [2] 31.5 µM
not listed: [10]
inactive: all other assays above

Clc1cc(Cl)c(Cl)cc1Cl
not listed: [2] | [10]
inactive: all other assays above

Cc1ccccc1Cl
not listed: [1]
inactive: all other assays above

CN1CCN(Cc2cc(-c3ccc4[nH]c(=O)oc4c3)co2)[C@@H](c2ccc(F)cc2)C1
active: [5] 17.6 µM | [6] 3.68 µM | [7] 27.6 µM
not listed: [2] | [10]
inactive: all other assays above

Cc1oc(-c2ccccc2)nc1CCOc1cccc2c1ccn2CCC(=O)O
active: [1] 44.9 µM | [2] 8.2 µM
not listed: [10]
inactive: all other assays above

CCCCCCCCCCCC(=O)OC
active: [2] 57.9 µM
not listed: [10]
inactive: all other assays above

COc1cc(C=O)ccc1O
not listed: [10]
inactive: all other assays above

CCOC(=O)CCC(=O)OCC
not listed: [2] | [10]
inactive: all other assays above

CCCCCCCCCCCCCCCC
not listed: [2]
inactive: all other assays above

Cc1ccc(Cl)cc1
not listed: [2] | [10]
inactive: all other assays above

O=C(N[C@@H](Cc1ccccc1)[C@@H](O)C(=O)N1C[C@@H](O)[C@@H](O)C1)c1cc2cc(Cl)ccc2[nH]1
not listed: [2] | [10]
inactive: all other assays above

NCCO
not listed: [10]
inactive: all other assays above

NS(=O)(=O)c1cc2c(cc1Cl)NCNS2(=O)=O
not listed: [10]
inactive: all other assays above

CCOC(=O)C(C)(C)Oc1ccc(Cl)cc1
not listed: [10]
inactive: all other assays above

NC(=O)Cn1c(=O)cc(CCN2CCN(c3nccc4sccc34)CC2)c2ccc(F)cc21
not listed: [2] | [10]
inactive: all other assays above

COCCOC[C@H](CC1(C(=O)NC2CCC(C(=O)O)CC2)CCCC1)C(=O)Oc1ccc2c(c1)CCC2 (some centres undefined)
not listed: [2] | [10]
inactive: all other assays above

CCCCCCCCCCCCCO
active: [2] 58.9 µM | [3] 37.8 µM | [5] 39 µM | [6] 37.6 µM | [7] 35.8 µM | [8] 37 µM | [9] 37.4 µM
inactive: [1] | [4]

CCCCN(CCCC)CCCC
not listed: [1] | [10]
inactive: all other assays above

COCCOCCOC
not listed: [1] | [2]
inactive: all other assays above

Cc1cc(=O)[nH]c(=S)[nH]1
not listed: [1] | [10]
inactive: all other assays above

COc1ccc(S(=O)(=O)N2C(=O)[C@@](c3ccccc3OC)(N3C[C@H](O)C[C@H]3C(=O)N(C)C)c3cc(Cl)ccc32)c(OC)c1
inactive: [3] | [4] | [6] | [9]
active: [5] 20 µM | [7] 32.6 µM | [8] 31.5 µM

OC[C@@H](O)[C@@H](O)[C@H](O)[C@H](O)CO
not listed: [1] | [2] | [10]
inactive: all other assays above

CNC(=O)[C@H]1O[C@@H](n2cnc3c(NCc4cc(Cl)ccc4OCc4cc(C)no4)ncnc32)[C@H](O)[C@@H]1N
not listed: [1] | [10]
inactive: all other assays above

COC(=O)c1ccc(O)cc1
active: [2] 55.3 µM
not listed: [1] | [10]
inactive: all other assays above

CN[C@H]1CC[C@@H](c2ccc(Cl)c(Cl)c2)c2ccc(S(N)(=O)=O)cc21
active: [3] 30.6 µM | [4] 30.3 µM | [5] 27.5 µM | [6] 20 µM | [7] 14.7 µM | [8] 23.9 µM | [9] 37.8 µM

CCCCCCCCCCCCCCCCCC(=O)O
not listed: [1] | [2] | [10]
inactive: all other assays above

CC(=O)OCCOCCOCCOC(C)=O
not listed: [1]
inactive: all other assays above

CCCCCCCCCCC
not listed: [1] | [2] | [10]
inactive: all other assays above

CC1(C)CC(N=C=O)CC(C)(CN=C=O)C1 (centres undefined)
not listed: [1] | [2] | [10]
inactive: all other assays above

Cc1ccc(C)c(O)c1C
not listed: [1]
inactive: all other assays above

O=[N+]([O-])C(CO)(CO)CO
not listed: [1] | [2]
inactive: all other assays above

O=C(OCCCCCOC(=O)c1ccccc1)c1ccccc1
not listed: [1]
inactive: all other assays above

C[C@]12C=CC(=O)C=C1CC[C@@H]1[C@@H]2C(=O)C[C@@]2(C)[C@H]1CC[C@]2(O)C(=O)CO
not listed: [1] | [2]
inactive: all other assays above

COc1cc(-c2nc(NC(=O)c3cc4cc(C)cc(C)c4n3CC(=O)O)sc2CCC2CCCCC2)c(OC)cc1Cl
inactive: [10]
active: [3] 5.53 µM | [4] 3.38 µM | [5] 2.91 µM | [6] 5.38 µM | [7] 3.08 µM | [8] 5.83 µM | [9] 5.26 µM

CC(C)c1ccc(C(=O)N=C(N)N)cc1S(C)(=O)=O
not listed: [1] | [2]
inactive: all other assays above

Cc1nc(-c2ccc3c(c2)CCN(CCC2CCC(NC(=O)/C=C/c4ccc(F)cc4)CC2)CC3)no1 (centres undefined)
inactive: [3] | [4] | [5] | [6] | [9]
active: [7] 5.83 µM | [8] 7.5 µM

C[Si]1(C)O[Si](C)(C)O[Si](C)(C)O[Si](C)(C)O1
active: [2] 46.9 µM
not listed: [1] | [10]
inactive: all other assays above

CCCCCCCCCCO
not listed: [1] | [2] | [10]
inactive: all other assays above

COc1ccc(C)cc1N
not listed: [1] | [2]
inactive: all other assays above

CCCCCCCC=O
not listed: [1] | [10]
inactive: all other assays above

Cc1c(C(=O)O)c(O)cc2c1C(=O)c1c(O)c([C@@H]3O[C@H](CO)[C@@H](O)[C@H](O)[C@H]3O)c(O)c(O)c1C2=O
not listed: [1] | [10]
inactive: all other assays above

Cc1ccc2ncccc2c1
not listed: [1] | [10]
inactive: all other assays above

Cc1cccc(Nc2cc(Cl)nc(SCC(=O)O)n2)c1C
not listed: [1] | [2] | [10]
inactive: all other assays above

O=C(O)Cc1ccccc1Nc1c(Cl)cccc1Cl
not listed: [1] | [2] | [10]
inactive: all other assays above

c1cc(-c2ccncc2)ccn1
not listed: [1] | [2] | [10]
inactive: all other assays above

Oc1ccc2ccccc2c1N=Nc1ccccc1
active: [2] 6.33 µM
not listed: [1]
inactive: all other assays above

CCCc1cc(=O)[nH]c(=S)[nH]1
not listed: [1] | [10]
inactive: all other assays above
